# Experimental data reported in article PMC7862700, “An all-to-all approach to the identification of sequence-specific readers for epigenetic DNA modifications on cytosine”.
# Tests used:
# Test in all cases: DAPPL (digital affinity profiling via proximity ligation, sequencing); 10 mM Tris-HCl pH 7.5, 50 mM NaCl, 1 mM DTT, 4% glycerol, room temperature, 30 min; GST-TFs on glutathione beads, 16-mer random dsDNA library, 0.1% formaldehyde crosslink after washing; high values mean tight binding
# FLI1 = molecular target: T1, FLI1 (Homo sapiens, UniProt Q01543 1-452); conditions: protein: recombinant; tags: N-terminal GST; dsDNA, one strand shown
# T1 sequence: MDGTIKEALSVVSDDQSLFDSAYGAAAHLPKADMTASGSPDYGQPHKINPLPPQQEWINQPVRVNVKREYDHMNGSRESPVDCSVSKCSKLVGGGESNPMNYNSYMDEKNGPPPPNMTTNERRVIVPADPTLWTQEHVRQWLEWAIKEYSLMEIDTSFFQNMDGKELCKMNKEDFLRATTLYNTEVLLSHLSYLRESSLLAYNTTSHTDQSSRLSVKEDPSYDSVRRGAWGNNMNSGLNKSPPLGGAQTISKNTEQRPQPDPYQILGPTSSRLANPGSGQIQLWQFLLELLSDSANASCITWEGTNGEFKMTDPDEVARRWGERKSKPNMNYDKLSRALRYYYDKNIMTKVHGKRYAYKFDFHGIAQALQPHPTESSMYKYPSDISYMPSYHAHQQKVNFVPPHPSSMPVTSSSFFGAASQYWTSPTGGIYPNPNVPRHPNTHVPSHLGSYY
# Procedure, shortened: (§1)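 The binding signal reported is, for every hexamer, its read frequency for a factor over its read frequency for the tag-only sample. Reads came from pools of yeast-expressed, GST-fused human transcription factors on glutathione beads, barcoded with DNA and mixed with that sample, which were incubated with 200 nmole of a random double-stranded 16-mer DNA library in Tris/NaCl/DTT/glycerol buffer at room temperature for 30 min. After washing, the pools were crosslinked with 0.1% formaldehyde, proximity-ligated with BsaI/T4 ligase for 1 h at 37 °C, PCR-amplified and sequenced on an Illumina NextSeq500.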
# ELK1 = molecular target: T2, ELK1 (Homo sapiens, UniProt P19419 1-428); conditions: protein: recombinant; tags: N-terminal GST; dsDNA, one strand shown
# T2 sequence: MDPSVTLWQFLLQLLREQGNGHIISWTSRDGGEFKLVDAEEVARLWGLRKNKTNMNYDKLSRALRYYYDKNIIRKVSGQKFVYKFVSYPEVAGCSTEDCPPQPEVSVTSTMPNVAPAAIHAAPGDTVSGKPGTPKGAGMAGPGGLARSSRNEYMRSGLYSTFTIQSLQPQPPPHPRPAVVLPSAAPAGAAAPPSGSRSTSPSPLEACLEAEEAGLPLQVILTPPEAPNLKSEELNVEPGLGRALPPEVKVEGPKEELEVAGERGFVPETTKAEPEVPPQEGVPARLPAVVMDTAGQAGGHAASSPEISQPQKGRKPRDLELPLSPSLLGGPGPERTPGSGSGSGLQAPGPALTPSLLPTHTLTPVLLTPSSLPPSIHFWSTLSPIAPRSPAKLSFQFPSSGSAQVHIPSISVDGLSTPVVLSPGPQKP
# Procedure, shortened: as §1
# GABPA = molecular target: T3, GABPA (Homo sapiens, UniProt Q06546 1-454); conditions: protein: recombinant; tags: N-terminal GST; dsDNA, one strand shown
# T3 sequence: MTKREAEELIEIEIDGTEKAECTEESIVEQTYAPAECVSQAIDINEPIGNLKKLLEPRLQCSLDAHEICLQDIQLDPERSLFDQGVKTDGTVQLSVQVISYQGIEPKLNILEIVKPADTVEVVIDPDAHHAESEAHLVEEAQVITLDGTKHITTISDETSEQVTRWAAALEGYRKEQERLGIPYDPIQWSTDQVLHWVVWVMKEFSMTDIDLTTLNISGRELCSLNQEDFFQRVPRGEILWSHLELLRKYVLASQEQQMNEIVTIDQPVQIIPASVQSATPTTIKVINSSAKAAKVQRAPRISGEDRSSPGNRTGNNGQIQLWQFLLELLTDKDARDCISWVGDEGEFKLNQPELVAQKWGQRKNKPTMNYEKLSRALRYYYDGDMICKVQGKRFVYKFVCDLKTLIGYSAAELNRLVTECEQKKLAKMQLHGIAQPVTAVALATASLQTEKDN
# Procedure, shortened: as §1
# ERG = molecular target: T4, ERG (Homo sapiens, UniProt P11308 1-479); conditions: protein: recombinant; tags: N-terminal GST; dsDNA, one strand shown
# T4 sequence: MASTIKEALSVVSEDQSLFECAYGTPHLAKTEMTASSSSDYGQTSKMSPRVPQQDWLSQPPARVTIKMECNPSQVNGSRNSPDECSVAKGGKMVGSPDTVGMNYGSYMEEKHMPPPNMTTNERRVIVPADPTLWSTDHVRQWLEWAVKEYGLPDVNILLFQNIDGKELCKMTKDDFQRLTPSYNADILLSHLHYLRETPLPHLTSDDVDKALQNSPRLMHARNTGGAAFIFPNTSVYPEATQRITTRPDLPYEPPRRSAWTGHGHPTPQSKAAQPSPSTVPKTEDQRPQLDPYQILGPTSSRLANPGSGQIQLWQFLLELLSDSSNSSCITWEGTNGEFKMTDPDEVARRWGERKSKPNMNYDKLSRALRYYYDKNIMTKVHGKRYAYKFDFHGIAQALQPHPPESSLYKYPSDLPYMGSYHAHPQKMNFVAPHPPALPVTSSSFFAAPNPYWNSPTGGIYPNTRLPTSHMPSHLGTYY
# Procedure, shortened: as §1
# ELF1 = ELF1 (Homo sapiens, UniProt P32519 1-619); conditions: protein: recombinant; tags: N-terminal GST; dsDNA, one strand shown
# Chain of ELF1 (P32519 whole entry): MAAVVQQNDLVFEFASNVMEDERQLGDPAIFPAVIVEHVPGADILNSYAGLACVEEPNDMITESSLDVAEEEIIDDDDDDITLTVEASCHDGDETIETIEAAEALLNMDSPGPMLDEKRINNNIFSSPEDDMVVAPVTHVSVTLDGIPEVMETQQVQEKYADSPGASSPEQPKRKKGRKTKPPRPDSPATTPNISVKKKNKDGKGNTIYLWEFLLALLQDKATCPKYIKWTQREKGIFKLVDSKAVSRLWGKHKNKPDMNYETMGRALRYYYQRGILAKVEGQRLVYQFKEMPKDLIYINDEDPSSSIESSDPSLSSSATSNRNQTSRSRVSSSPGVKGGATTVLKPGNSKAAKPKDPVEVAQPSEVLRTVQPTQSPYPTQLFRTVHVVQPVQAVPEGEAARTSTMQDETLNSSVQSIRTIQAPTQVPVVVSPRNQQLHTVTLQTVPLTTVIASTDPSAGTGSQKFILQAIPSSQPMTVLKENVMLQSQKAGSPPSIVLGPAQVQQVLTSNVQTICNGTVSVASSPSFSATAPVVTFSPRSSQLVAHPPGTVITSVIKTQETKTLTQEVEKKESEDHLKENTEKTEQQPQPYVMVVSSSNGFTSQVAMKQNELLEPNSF
# Procedure, shortened: as §1
# EHF = molecular target: T5, EHF (Homo sapiens, UniProt Q9NZC4 1-300); conditions: protein: recombinant; tags: N-terminal GST; dsDNA, one strand shown
# T5 sequence: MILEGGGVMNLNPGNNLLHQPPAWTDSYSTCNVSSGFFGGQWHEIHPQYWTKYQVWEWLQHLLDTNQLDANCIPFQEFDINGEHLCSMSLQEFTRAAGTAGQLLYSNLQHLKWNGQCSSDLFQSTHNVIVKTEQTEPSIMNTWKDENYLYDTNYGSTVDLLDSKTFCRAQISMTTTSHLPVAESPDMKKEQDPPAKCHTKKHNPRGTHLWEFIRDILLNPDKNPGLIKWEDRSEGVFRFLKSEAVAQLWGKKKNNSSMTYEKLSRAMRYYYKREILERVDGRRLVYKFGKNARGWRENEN
# Procedure, shortened: as §1
# SPI1 = SPI1 (Homo sapiens, UniProt P17947 1-270); conditions: protein: recombinant; tags: N-terminal GST; dsDNA, one strand shown
# Procedure, shortened: as §1
# SPIB = SPIB (Homo sapiens, UniProt Q01892 1-262); conditions: protein: recombinant; tags: N-terminal GST; dsDNA, one strand shown
# Chain of SPIB (Q01892 whole entry): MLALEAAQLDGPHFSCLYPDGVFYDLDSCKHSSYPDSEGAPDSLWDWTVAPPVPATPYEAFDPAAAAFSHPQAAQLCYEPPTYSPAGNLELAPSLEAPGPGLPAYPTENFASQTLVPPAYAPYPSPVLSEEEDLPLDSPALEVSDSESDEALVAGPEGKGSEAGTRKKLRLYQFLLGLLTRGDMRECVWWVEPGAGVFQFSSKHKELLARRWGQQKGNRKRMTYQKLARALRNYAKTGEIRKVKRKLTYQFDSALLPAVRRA
# Procedure, shortened: as §1
# ELK3 = molecular target: T6, ELK3 (Homo sapiens, UniProt P41970 1-407); conditions: protein: recombinant; tags: N-terminal GST; dsDNA, one strand shown
# T6 sequence: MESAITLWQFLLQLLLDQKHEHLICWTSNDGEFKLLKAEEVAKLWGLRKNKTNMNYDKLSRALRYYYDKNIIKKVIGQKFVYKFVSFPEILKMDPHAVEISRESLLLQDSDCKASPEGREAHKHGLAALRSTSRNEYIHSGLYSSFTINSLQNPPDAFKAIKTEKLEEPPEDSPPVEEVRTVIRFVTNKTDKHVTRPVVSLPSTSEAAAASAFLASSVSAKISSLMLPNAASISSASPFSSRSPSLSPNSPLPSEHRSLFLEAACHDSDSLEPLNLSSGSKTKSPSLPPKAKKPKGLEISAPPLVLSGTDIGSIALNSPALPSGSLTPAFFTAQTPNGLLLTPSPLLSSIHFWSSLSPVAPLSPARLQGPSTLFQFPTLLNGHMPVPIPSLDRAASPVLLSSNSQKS
# Procedure, shortened: as §1
# FEV = molecular target: T7, FEV (Homo sapiens, UniProt Q99581 1-238); conditions: protein: recombinant; tags: N-terminal GST; dsDNA, one strand shown
# T7 sequence: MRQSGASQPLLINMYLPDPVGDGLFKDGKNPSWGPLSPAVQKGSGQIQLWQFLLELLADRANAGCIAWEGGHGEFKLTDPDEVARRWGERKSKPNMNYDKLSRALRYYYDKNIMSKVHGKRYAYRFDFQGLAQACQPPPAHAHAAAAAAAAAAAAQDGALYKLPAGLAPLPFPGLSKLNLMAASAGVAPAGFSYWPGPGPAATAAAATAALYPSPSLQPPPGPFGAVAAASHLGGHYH
# Procedure, shortened: as §1
# ETV5 = ETV5 (Homo sapiens, UniProt P41161 1-510); conditions: protein: recombinant; tags: N-terminal GST; dsDNA, one strand shown
# Chain of ETV5 (P41161 whole entry): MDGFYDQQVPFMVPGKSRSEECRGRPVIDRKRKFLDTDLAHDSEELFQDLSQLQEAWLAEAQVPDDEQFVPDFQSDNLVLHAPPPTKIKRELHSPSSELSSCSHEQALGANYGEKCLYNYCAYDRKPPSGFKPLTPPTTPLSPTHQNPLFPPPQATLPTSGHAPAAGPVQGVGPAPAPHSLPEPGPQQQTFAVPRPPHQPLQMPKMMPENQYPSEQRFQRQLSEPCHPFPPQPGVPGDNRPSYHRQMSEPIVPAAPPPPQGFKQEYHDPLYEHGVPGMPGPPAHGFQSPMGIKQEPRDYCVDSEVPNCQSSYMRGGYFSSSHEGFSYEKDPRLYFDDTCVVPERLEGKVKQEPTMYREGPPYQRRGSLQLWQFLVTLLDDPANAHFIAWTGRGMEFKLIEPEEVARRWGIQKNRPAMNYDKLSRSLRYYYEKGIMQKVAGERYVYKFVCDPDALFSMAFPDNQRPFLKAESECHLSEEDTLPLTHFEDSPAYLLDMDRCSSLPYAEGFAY
# Procedure, shortened: as §1
# HSF1 = HSF1 (Homo sapiens, UniProt Q00613 1-529); conditions: protein: recombinant; tags: N-terminal GST; chain copies: 3; dsDNA, one strand shown
# Chain of HSF1 (Q00613 whole entry): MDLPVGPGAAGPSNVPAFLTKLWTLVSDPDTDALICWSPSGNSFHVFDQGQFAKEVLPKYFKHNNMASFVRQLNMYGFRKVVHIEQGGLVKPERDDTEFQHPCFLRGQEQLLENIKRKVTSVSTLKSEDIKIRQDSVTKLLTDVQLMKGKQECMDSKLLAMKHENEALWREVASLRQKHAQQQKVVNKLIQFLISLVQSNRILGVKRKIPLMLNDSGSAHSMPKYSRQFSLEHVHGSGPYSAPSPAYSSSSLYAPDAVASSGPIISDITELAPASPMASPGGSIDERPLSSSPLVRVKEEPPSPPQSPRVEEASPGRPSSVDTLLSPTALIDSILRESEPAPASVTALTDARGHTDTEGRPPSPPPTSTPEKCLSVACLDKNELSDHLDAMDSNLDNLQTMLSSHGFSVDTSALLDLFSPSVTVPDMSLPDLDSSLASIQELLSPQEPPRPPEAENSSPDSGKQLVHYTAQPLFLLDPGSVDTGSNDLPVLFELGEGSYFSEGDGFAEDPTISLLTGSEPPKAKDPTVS
# Procedure, shortened: as §1
# SPIC = molecular target: T8, SPIC (Homo sapiens, UniProt Q8N5J4 1-248); conditions: protein: recombinant; tags: N-terminal GST; dsDNA, one strand shown
# T8 sequence: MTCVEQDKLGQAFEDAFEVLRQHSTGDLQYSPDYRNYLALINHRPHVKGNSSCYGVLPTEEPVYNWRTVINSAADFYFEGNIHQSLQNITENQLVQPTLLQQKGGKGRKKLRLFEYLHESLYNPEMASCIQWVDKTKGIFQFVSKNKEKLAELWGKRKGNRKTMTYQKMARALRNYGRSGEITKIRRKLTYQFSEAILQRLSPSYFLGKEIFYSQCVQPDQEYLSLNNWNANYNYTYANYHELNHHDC
# Procedure, shortened: as §1
# ELF4 = ELF4 (Homo sapiens, UniProt Q99607 1-663); conditions: protein: recombinant; tags: N-terminal GST; dsDNA, one strand shown
# Chain of ELF4 (Q99607 whole entry): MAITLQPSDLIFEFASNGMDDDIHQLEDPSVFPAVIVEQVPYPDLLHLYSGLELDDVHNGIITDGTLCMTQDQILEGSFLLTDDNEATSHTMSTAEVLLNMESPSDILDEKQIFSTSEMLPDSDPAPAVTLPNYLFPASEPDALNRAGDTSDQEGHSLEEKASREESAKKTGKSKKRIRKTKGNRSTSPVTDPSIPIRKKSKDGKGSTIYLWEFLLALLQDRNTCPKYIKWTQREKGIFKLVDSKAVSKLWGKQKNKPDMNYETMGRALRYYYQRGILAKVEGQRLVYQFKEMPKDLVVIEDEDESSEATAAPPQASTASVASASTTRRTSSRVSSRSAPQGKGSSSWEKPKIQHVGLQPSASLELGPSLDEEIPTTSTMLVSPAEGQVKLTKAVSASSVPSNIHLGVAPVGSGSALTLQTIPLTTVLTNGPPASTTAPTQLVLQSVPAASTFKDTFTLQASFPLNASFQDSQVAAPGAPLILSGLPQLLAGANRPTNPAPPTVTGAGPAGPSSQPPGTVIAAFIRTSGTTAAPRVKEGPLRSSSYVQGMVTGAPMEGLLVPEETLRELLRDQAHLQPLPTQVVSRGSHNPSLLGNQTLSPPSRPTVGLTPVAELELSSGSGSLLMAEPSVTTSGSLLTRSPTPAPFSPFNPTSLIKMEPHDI
# Procedure, shortened: as §1
# ELK4 = molecular target: T9, ELK4 (Homo sapiens, UniProt P28324-2 1-405); conditions: protein: recombinant; tags: N-terminal GST; dsDNA, one strand shown
# T9 sequence: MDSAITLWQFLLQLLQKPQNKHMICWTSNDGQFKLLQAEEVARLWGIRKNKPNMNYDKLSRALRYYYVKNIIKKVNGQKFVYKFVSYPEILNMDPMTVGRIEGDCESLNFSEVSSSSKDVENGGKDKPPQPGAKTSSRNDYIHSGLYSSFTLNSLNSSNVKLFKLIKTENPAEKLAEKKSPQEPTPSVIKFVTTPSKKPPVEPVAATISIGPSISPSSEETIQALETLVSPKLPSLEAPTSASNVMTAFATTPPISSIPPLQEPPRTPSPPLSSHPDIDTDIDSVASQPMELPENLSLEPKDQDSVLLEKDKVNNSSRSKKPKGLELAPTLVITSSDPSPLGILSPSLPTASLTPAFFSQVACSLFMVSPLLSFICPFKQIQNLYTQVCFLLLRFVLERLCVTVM
# Procedure, shortened: as §1
# ETV2 = molecular target: T10, ETV2 (Homo sapiens, UniProt O00321 1-342); conditions: protein: recombinant; tags: N-terminal GST; dsDNA, one strand shown
# T10 sequence: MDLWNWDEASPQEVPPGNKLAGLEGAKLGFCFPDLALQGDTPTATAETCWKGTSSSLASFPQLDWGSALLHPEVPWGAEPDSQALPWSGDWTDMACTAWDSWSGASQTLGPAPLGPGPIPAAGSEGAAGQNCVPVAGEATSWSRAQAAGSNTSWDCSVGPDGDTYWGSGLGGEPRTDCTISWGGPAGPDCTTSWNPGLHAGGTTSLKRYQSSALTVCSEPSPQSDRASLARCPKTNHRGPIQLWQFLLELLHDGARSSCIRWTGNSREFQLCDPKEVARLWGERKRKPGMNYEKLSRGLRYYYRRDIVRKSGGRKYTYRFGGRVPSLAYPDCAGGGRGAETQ
# Procedure, shortened: as §1
# ELF3 = molecular target: T11, ELF3 (Homo sapiens, UniProt P78545 1-371); conditions: protein: recombinant; tags: N-terminal GST; dsDNA, one strand shown
# T11 sequence: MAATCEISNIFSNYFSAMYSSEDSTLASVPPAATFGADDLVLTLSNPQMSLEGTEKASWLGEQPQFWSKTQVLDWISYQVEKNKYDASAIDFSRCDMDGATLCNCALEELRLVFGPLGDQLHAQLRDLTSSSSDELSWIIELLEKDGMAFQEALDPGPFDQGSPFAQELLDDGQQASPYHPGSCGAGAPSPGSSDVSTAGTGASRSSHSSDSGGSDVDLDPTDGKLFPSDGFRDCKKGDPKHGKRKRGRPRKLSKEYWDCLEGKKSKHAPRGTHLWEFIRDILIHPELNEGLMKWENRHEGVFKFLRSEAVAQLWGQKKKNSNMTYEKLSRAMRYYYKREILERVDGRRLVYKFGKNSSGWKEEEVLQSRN
# Procedure, shortened: as §1
# ETV1 = ETV1 (Homo sapiens, UniProt P50549 1-477); conditions: protein: recombinant; tags: N-terminal GST; dsDNA, one strand shown
# Chain of ETV1 (P50549 whole entry): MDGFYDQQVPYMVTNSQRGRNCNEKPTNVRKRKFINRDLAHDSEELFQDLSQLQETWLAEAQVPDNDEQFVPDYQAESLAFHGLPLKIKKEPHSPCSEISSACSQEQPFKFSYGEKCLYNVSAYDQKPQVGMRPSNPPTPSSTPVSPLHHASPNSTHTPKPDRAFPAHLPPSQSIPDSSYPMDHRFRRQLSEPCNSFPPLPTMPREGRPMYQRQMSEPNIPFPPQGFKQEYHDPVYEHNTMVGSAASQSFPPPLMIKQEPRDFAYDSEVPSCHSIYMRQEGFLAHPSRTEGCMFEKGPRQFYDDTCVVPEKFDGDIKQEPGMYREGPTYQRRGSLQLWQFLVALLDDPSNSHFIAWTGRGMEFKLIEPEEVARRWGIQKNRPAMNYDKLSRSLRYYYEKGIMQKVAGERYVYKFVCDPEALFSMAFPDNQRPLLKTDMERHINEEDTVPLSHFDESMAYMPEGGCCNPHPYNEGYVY
# Procedure, shortened: as §1
sequence,measurement,setting,value
GAAATG,binding signal,FLI1,"1.52 fold enrichment (6-mer frequency, TF over GST control)"
same,binding signal,ELK1,"1.61 fold enrichment (6-mer frequency, TF over GST control)"
same,binding signal,GABPA,"1.55 fold enrichment (6-mer frequency, TF over GST control)"
same,binding signal,ERG,"1.73 fold enrichment (6-mer frequency, TF over GST control)"
same,binding signal,ELF1,"1.54 fold enrichment (6-mer frequency, TF over GST control)"
same,binding signal,EHF,"1.65 fold enrichment (6-mer frequency, TF over GST control)"
same,binding signal,SPI1,"1.67 fold enrichment (6-mer frequency, TF over GST control)"
same,binding signal,SPIB,"1.6 fold enrichment (6-mer frequency, TF over GST control)"
same,binding signal,ELK3,"1.6 fold enrichment (6-mer frequency, TF over GST control)"
same,binding signal,FEV,"1.77 fold enrichment (6-mer frequency, TF over GST control)"
same,binding signal,ETV5,"1.7 fold enrichment (6-mer frequency, TF over GST control)"
same,binding signal,HSF1,"1.1 fold enrichment (6-mer frequency, TF over GST control)"
same,binding signal,SPIC,"1.56 fold enrichment (6-mer frequency, TF over GST control)"
same,binding signal,ELF4,"1.49 fold enrichment (6-mer frequency, TF over GST control)"
same,binding signal,ELK4,"1.65 fold enrichment (6-mer frequency, TF over GST control)"
same,binding signal,ETV2,"1.55 fold enrichment (6-mer frequency, TF over GST control)"
same,binding signal,ELF3,"1.78 fold enrichment (6-mer frequency, TF over GST control)"
same,binding signal,ETV1,"1.58 fold enrichment (6-mer frequency, TF over GST control)"
